Reference: PubChem BioAssay (Tox21)
Values without a mark were called inactive. Inconclusive results are not listed. Entries that show only a call come without a potency. Activity calls are given as the source filed them. Unless noted, calls follow the shape of the full dose curve.

Assays:
[1] = Nuclear factor erythroid 2-related factor 2/antioxidant responsive element (Nrf2/ARE) small molecule agonists: qHTS cell viability counter screen in human keratinocytes (AID 1919968; active = well fitted curve in the direction sought with a large enough effect in the repeat runs; an effect the other way counts as inactive or inconclusive; also: nearly all actives have a fitted effect of over 55% in size)
How it was run: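 KeratinoSens HaCaT cells, 1,500/well, preincubated 5 h, then exposed to compounds in DMSO for 23 h at 37 C/5% CO2. Viability read as CellTiter-Fluor fluorescence after 1 h, in the same wells as the ARE-luciferase read.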

[2] = Nuclear factor erythroid 2-related factor 2/antioxidant responsive element (Nrf2/ARE) small molecule agonists: luciferase reporter gene qHTS assay in human keratinocytes (AID 1919969); also: nearly all actives have a fitted effect of over 35% in size; also: potency is read from the fitted curve at half-maximal effect
[3] = molecular target: Gonadotropin-releasing hormone receptor (Homo sapiens) (UniProt P30968); test: Human gonadotropin-releasing hormone receptor (GnRHR) small molecule agonists, calcium flux assay in GnRHR-HEK293 cells (AID 1920063); also: nearly all actives have a fitted effect of over 35% in size
Chain of Gonadotropin-releasing hormone receptor (Homo sapiens) (P30968 whole entry, looked up): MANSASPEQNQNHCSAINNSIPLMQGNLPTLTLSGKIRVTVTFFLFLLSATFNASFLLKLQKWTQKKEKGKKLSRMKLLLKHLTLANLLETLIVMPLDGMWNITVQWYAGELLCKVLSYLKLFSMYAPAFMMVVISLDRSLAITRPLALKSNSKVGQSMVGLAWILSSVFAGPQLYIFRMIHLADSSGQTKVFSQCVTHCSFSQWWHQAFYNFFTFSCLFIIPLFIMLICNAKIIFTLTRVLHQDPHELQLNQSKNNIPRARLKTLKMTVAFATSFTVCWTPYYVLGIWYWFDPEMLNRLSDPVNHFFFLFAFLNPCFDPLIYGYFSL
How it was run: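 HEK293 cells stably expressing human GnRHR were dye-loaded for 1 h at 37 C. Compound was added in agonist mode and fluorescence (Ex/Em 480/540) recorded kinetically for 3 min. Fifteen concentrations, triplicates.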

[4] = molecular target: KiSS-1 receptor (Homo sapiens) (UniProt Q969F8); test: Human kisspeptin (KISS1R) small molecule agonists, calcium flux assay in KISS1R-HEK293 cells (AID 1920064; active = well fitted curve in the direction sought with a large enough effect in the repeat runs; an effect the other way counts as inactive or inconclusive)
Chain of KiSS-1 receptor (Homo sapiens) (Q969F8 whole entry, looked up): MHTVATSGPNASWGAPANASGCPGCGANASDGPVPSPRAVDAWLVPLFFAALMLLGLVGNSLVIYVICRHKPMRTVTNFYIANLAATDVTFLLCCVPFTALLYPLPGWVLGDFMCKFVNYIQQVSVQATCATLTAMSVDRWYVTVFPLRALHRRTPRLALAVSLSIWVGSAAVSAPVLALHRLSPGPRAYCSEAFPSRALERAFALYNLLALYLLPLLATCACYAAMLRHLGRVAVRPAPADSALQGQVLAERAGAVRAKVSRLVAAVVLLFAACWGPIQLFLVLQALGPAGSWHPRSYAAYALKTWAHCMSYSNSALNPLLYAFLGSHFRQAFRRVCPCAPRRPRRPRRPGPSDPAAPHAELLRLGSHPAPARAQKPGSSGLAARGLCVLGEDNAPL
How it was run: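 HEK293 cells stably expressing human KISS1R were loaded with calcium dye for 1 h at 37 C, then given compound; fluorescence (Ex/Em 480/540) was read kinetically for 3 min. Fifteen concentrations, triplicate.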

[5] = G protein-coupled receptor (GPCR) small molecule agonists, calcium flux assay: HEK293 wild type cell line counter screen (AID 1920065)
How it was run: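 Wild-type HEK293 cells plated 18 h, loaded with calcium dye 1 h at 37 C, then compounds added in agonist mode (ATP as positive control). Kinetic fluorescence Ex/Em 480/540 recorded 3 min at 1 sec intervals; 15 concentrations, triplicate.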

[6] = p53 small molecule agonists, cell-based qHTS assay with human liver microsomes (AID 1963577);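 also: p53 response element beta-lactamase reporter cells with liver microsomes plus NADPH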
How it was run: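 In this qHTS, p53 response-element beta-lactamase cells receive test compound together with a microsome/NADPH activating system (0.5 mg/mL final each) and are incubated 16 h at 37 C before LiveBLAzer fluorescence detection.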

[7] = p53 small molecule agonists, cell-based qHTS assay with rat liver microsomes (AID 1963578)
How it was run: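 Agonist mode in p53RE-bla reporter cells, with compounds co-incubated 16 h at 37 C alongside 0.5 mg/mL rat liver microsomes and 0.5 mg/mL NADPH (final), followed by a 2 h LiveBLAzer detection step.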

[8] = p53 small molecule agonists, cell-based qHTS assay with human liver microsomes: qHTS cell viability counter screen (AID 1963579); also: nearly all actives have a fitted effect of over 45% in size
How it was run: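 Metabolically activated exposure: compounds, human liver microsomes and NADPH (0.5 mg/mL final apiece) were added to p53RE-bla cells seeded 5 h earlier, left 16 h at 37 C, and then assessed for viability by CellTiter-Glo luminescence.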

[9] = p53 small molecule agonists, cell-based qHTS assay with rat liver microsomes: qHTS cell viability counter screen (AID 1963580); also: nearly all actives have a fitted effect of over 45% in size
How it was run: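 Viability is assessed in parallel with the p53 reporter read: HCT-116 p53RE-bla cells receive compounds plus rat microsomes and NADPH (0.5 mg/mL final apiece), incubate 16 h at 37 C, and then CellTiter-Glo luminescence is recorded.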

[10] = p53 small molecule agonists, cell-based qHTS assay: qHTS cell viability counter screen (AID 1963581); also: nearly all actives have a fitted effect of over 45% in size
How it was run: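 p53RE-bla HCT-116 cells, compounds added 5 h after plating and incubated 16 h at 37 C. Cytotoxicity measured in the same wells as intracellular ATP by CellTiter-Glo luminescence after 30 min at room temperature.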

[11] = p53 small molecule agonists, cell-based qHTS assay (AID 1963582; active = well fitted activation curve with a large enough effect in the signal ratio in the repeat runs, not every such curve was filed as active; the % refers to the signal ratio)
How it was run: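 p53RE-bla reporter cells, compounds added in DMSO after 5 h plating, incubated 16 h at 37 C. Beta-lactamase read via 2 h room-temperature LiveBLAzer B/G FRET substrate, fluorescence intensity.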

[12] = molecular target: 5-hydroxytryptamine receptor 2A (Homo sapiens) (UniProt P28223); test: 5-hydroxytryptamine receptor 2A (HTR2A) small molecule antagonists, cell-based qHTS assay (AID 1963586); also: nearly all actives have a fitted effect of over 45% in size
Chain of 5-hydroxytryptamine receptor 2A (Homo sapiens) (P28223 whole entry, looked up): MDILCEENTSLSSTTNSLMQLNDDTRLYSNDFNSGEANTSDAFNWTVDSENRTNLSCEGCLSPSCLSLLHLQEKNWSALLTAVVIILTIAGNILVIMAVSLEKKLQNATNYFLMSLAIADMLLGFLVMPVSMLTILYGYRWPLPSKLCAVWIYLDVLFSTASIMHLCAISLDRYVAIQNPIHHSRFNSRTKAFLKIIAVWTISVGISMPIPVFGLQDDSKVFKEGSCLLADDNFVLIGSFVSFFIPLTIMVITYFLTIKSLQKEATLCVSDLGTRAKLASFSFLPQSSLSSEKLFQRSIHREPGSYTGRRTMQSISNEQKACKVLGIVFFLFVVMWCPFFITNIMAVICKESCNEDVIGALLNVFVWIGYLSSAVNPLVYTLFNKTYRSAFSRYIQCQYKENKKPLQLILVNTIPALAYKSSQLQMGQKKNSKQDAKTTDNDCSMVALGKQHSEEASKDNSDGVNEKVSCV
How it was run: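 Antagonist-mode intracellular calcium assay: DOI (4 nM) added after 5 min compound pre-incubation at room temperature to dye-loaded HTR2A-CHO cells. Fluorescence followed for 3 min, sampled every second.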

[13] = molecular target: 5-hydroxytryptamine receptor 2A (Homo sapiens) (UniProt P28223); test: 5-hydroxytryptamine receptor 2A (HTR2A) small molecule agonists, cell-based qHTS assay (AID 1963587); also: nearly all actives have a fitted effect of over 30% in size
How it was run: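 CHO cells stably expressing human HTR2A, plated 18 h, loaded with calcium dye 1 h at 37 C. Agonist mode: compounds added and intracellular calcium fluorescence recorded kinetically for 2 min at 1 sec intervals.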

[14] = molecular target: Muscarinic acetylcholine receptor M1 (Homo sapiens) (UniProt P11229); test: Cholinergic receptor muscarinic 1 (CHRM1) small molecule antagonists, cell-based qHTS assay (AID 1963588); also: nearly all actives have a fitted effect of over 40% in size; also: potency is read from the fitted curve at half-maximal effect
Chain of Muscarinic acetylcholine receptor M1 (Homo sapiens) (P11229 whole entry, looked up): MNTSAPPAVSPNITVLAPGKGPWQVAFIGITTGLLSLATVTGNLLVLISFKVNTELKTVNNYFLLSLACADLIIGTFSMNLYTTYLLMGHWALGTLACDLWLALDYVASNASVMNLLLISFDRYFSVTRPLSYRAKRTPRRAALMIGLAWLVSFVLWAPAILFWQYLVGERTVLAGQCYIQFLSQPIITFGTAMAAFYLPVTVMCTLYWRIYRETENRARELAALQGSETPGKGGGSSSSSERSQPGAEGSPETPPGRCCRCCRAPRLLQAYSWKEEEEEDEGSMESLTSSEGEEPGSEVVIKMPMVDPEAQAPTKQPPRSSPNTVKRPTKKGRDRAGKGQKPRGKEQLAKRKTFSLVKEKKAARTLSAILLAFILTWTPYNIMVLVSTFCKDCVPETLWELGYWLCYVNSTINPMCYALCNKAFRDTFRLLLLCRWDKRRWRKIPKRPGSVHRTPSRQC
How it was run: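 CHRM1-CHO calcium-flux assay, antagonist mode. Cells were seeded 18 h, dye-loaded 1 h at 37 C and given compound for 5 min at RT, then acetylcholine was added at 50nM. FDSS fluorescence was read 3 min; 15 concentrations, three runs.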

[15] = molecular target: Muscarinic acetylcholine receptor M1 (Homo sapiens) (UniProt P11229); test: Cholinergic receptor muscarinic 1 (CHRM1) small molecule agonists, cell-based qHTS assay (AID 1963589); also: nearly all actives have a fitted effect of over 35% in size
How it was run: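 CHO cells stably expressing human CHRM1 were loaded with calcium dye for 1 h at 37 C, then compound was added in agonist mode. Intracellular calcium fluorescence was followed kinetically at 1 s intervals. Fifteen concentrations were tested in three independent runs.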

[16] = cAMP Responsive Elements (CRE) small molecule agonists, cell-based qHTS assay (AID 1963590)
How it was run: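 CRE-bla HEK 293T cells, 2,000/well in DMEM with 10% dialyzed FBS and 25 mM HEPES, pre-incubated 18 h at 37 C, then exposed to compound 3 h at 37 C. Beta-lactamase reporter read with LiveBLAzer B/G FRET substrate after 2 h at room temperature.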

[17] = molecular target: Beta-2 adrenergic receptor (Homo sapiens) (UniProt P07550); test: Adrenergic beta2 receptor (ADRB2) small molecule antagonists, cell-based qHTS assay (AID 1963592); also: series mostly up to about 92 µM; nearly all actives have a fitted effect of over 50% in size
Chain of Beta-2 adrenergic receptor (Homo sapiens) (P07550 whole entry, looked up): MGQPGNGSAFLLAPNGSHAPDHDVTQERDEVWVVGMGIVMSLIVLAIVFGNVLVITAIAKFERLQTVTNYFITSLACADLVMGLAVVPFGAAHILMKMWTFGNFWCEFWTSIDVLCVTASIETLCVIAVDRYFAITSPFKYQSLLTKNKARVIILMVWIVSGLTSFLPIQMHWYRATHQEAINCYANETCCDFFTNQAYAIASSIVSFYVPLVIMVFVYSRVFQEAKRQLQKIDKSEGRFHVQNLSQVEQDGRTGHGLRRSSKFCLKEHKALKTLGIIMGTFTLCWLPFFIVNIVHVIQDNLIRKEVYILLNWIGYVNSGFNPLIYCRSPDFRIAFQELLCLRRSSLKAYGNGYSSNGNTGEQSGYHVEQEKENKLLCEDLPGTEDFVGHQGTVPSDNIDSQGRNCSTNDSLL
How it was run: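 Cells (CHO, stable ADRB2 overexpression) incubated 18-20hr at 37C; compounds added from DMSO; agonist mix (1nM isoproterenol, 100uM IBMX, 25uM Ro-20-1724) added; 0.5hr RT; d2-cAMP and anti-cAMP-cryptate added; 1hr RT; 665/615 nm read.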

[18] = cAMP Responsive Elements (CRE) small molecule antagonists, cell-based qHTS assay (AID 1963591; active = well fitted inhibition curve with a large enough effect in the signal ratio in the repeat runs, not every such curve was filed as active; the % refers to the signal ratio)
How it was run: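 CRE-bla HEK293T cells plated 18 h, then given compound plus NKH477 at 0.25 uM final for 3 h at 37C. Beta-lactamase reporter read with LiveBLAzer B/G FRET substrate after 2 h at room temperature.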

[19] = molecular target: D(2) dopamine receptor (Homo sapiens) (UniProt P14416); test: Dopamine D2 receptor (DRD2) small molecule agonists, cell-based qHTS assay (AID 1963594); also: nearly all actives have a fitted effect of over 35% in size
Chain of D(2) dopamine receptor (Homo sapiens) (P14416 whole entry, looked up): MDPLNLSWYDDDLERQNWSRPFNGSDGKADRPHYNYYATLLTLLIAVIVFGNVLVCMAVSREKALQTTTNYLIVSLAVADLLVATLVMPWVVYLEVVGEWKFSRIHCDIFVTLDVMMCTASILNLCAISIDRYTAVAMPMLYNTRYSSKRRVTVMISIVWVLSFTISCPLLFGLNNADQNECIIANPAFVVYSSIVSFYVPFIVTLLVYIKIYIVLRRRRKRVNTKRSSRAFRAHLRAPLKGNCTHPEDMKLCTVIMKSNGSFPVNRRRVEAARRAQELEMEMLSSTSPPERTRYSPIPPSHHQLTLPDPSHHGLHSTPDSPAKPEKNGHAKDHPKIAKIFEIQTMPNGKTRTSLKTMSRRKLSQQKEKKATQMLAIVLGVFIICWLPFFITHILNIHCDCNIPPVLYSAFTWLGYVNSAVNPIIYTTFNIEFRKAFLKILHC
How it was run: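 HEK293 cells stably expressing human DRD2, pre-treated with PDE inhibitor Ro20-1724 (0.1 mM final) and compound 10 min at room temperature, then stimulated with NKH477 (200nM […]) for 30 min. cAMP read by HTRF (665/620 nm).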

[20] = molecular target: D(2) dopamine receptor (Homo sapiens) (UniProt P14416); test: Dopamine D2 receptor (DRD2) small molecule antagonists, cell-based qHTS assay (AID 1963595; active = well fitted inhibition curve with a large enough effect in the signal ratio in the repeat runs, with a control signal flat; the % refers to the signal ratio)
How it was run: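 Human DRD2 antagonist qHTS measuring cAMP by HTRF. The cells are exposed to compound for 10 min, then to NKH477 (200 nM) and quinpirole (12 nM) for 30 min at RT, with Ro20-1724 (0.1 mM) present throughout.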

SMILES	Potency [1]	Potency [2]	Potency [3]	Potency [4]	Potency [5]	Potency [6]	Potency [7]	Potency [8]	Potency [9]	Potency [10]	Potency [11]	Potency [12]	Potency [13]	Potency [14]	Potency [15]	Potency [16]	Potency [17]	Potency [18]	Potency [19]	Potency [20]
BrCBr	inactive	inactive	inactive	inactive	inactive	inactive	inactive	inactive	inactive	inactive	inactive	inactive	inactive	inactive	inactive	inactive	inactive	–	–	–
O=c1[nH]c2ccccc2n1C1CCNCC1	inactive	inactive	inactive	inactive	inactive	inactive	inactive	inactive	inactive	inactive	inactive	inactive	inactive	inactive	inactive	inactive	–	inactive	inactive	inactive
Cc1c([N+](=O)[O-])cc2c(c1[N+](=O)[O-])C(C)(C)CC2(C)C	inactive	48.6 µM (active)	inactive	inactive	inactive	inactive	inactive	inactive	inactive	inactive	inactive	inactive	inactive	inactive	inactive	inactive	inactive	–	inactive	inactive
COc1cc(Cl)c(OC)cc1Cl	inactive	inactive	inactive	inactive	inactive	inactive	inactive	inactive	inactive	inactive	inactive	inactive	inactive	inactive	inactive	–	inactive	–	–	inactive
II	inactive	inactive	inactive	inactive	inactive	inactive	inactive	inactive	inactive	inactive	inactive	inactive	–	inactive	inactive	inactive	inactive	inactive	–	–
CCCC[N+]1(C)[C@@H]2CC(OC(=O)[C@H](CO)c3ccccc3)C[C@H]1[C@@H]1O[C@@H]12 (stereo partly drawn)	inactive	inactive	inactive	inactive	inactive	inactive	inactive	inactive	inactive	inactive	inactive	–	–	3.65 µM (active)	inactive	inactive	inactive	inactive	inactive	inactive
COc1ccc2c(c1OC)CN1CCc3cc4c(cc3C1C2)OCO4 (stereo not drawn)	inactive	inactive	inactive	inactive	inactive	inactive	inactive	inactive	inactive	inactive	–	inactive	inactive	inactive	inactive	–	–	inactive	–	inactive
